# MazEF act: activators of E. coli MazEF toxin-antitoxin RNase; P0AE70; FAM/BHQ RNA-DNA oligo cleavage fluorescence, 5 h; activation, % at 20 µM; 0.32% of 350,000 active; AID 504720; in the data active = activation above about 50%
# UGM FP inh: blocks M. tuberculosis UGM enzyme. P9WIQ1. purified UGM, fluorescence polarization probe displacement. inhibition, % at 10 µM. 0.06% of 320,000 active; in the data active = inhibition above about 10%, passing the limit was not always enough; inconclusive = no clear call, values can overlap the other calls
# TcdB GH inh: blocks C. difficile toxin B glycohydrolase activity; P18177; TcdB glycohydrolase enzymatic assay, plate reader; inhibition, % at 9.99 µM; 0.24% of 350,000 active; AID 652162; in the data active = inhibition above about 10%
# Mtb betalactam: beta-lactam sensitization of Mtb H37Rv; 0.27% of 330,000 active; inhibition, % at 25 µM; AID 434955; M. tuberculosis H37Rv growth with meropenem, percent inhibition; call rule not given here;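 also: growth measured after seven days incubation then overnight dye step; 0% = bacteria only wells and 100% = bacteria with antibiotic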
# Rv3671c inh: inhibits the M. tuberculosis serine protease Rv3671c. 0.048% of 320,000 active. inhibition, % at 5.96 µM; in the data active = inhibition above about 38%;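 also: extracellular domain of Rv3671c used as enzyme; 0% = enzyme with DMSO and 100% = no enzyme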
# RecA splice inh: inhibitors of M. tuberculosis RecA intein splicing | P9WHJ3 | cell-free RecA intein splicing, fluorescence | inhibition, % (test concentration not listed) | 0.75% of 290,000 active | AID 2221; in the data active = inhibition above about 30%; inconclusive = no clear call, values can overlap the other calls;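 also: 0% = vehicle wells and 100% = reference inhibitor control wells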
# * marks the source's active call; other numbers are inactive results; ? = inconclusive; nt = no result shown; ! = repeats disagree. Only some compounds are listed: those with a hit (about 0.97% of all), similar ones and a draw of the others.
SMILES,MazEF act,UGM FP inh,TcdB GH inh,Mtb betalactam,Rv3671c inh,RecA splice inh
CN1C(=O)c2cc(NC(=O)NC3CCCC3)ccc2OC[C@@H]2O[C@@H](CC(=O)NCC3CC3)CC[C@@H]21,nt,nt,-3.9,nt,nt,nt
C/C(=N\O)C(C)(C)Nc1ccc(Br)cc1,53.0*,-1.7,-0.1,-7.4,6.5,0.1
COC(=O)Cc1ccc(NC(=S)NCc2ccc(OC)cc2)cc1,6.2,2.0,23.2*,-5.4,-5.2,5.0
CCOc1ccc(Cn2c3ccc(OC)cc3c3nc4ccccc4nc32)cc1,65.4*,3.4,2.6,-3.5,-2.5,nt
CC(=O)Nc1cc(N=Cc2ccc(O)cc2O)c(Cl)cc1Cl,129.7*,-0.1,nt,-5.3,-9.6,1.8
CC1Nc2ncnc(N3CCc4ccccc4C3)c2N(Cc2ccc(Br)cc2)C1=O (configuration not stated),-26.7,-3.9,-0.1,3.0,-18.2,35.0*
CCCCN1C(=O)/C(=C/C=C2/CC(C)(C)CN2C)SC1=S,118.0*,-4.0,nt,-5.6,-7.3,-1.9
Cc1ccc(/C=N/NC(=O)c2nn(C)cc2Cl)cc1,9.8,-1.1,nt,4.3,4.5,-0.3
C[C@@H]1CN([C@H](C)CO)C(=O)c2cc(NS(C)(=O)=O)ccc2O[C@@H](C)CCCCO[C@H]1CN(C)CC1CC1,nt,nt,-1.1,nt,nt,nt
C[C@@H]1CN([C@H](C)CO)C(=O)Cc2cc(NS(=O)(=O)c3ccc(Cl)cc3)ccc2O[C@@H]1CN(C)C(=O)Nc1ccccc1,nt,nt,0.2,nt,nt,nt
C[C@@H](O)C#Cc1ccc([C@@H]2[C@@H](CO)N3CCCCN(C(=O)Nc4ccccc4)C[C@@H]23)cc1,nt,nt,-0.4,nt,nt,nt
COc1ccccc1S(=O)(=O)N[C@@H]1CC[C@H](CCNC(=O)C2CC2)O[C@@H]1CO,nt,nt,0.5,nt,nt,nt
CO[C@@H]1CN(C)C(=O)c2cc(NC(=O)NC(C)C)ccc2OC[C@H](C)N(S(C)(=O)=O)C[C@H]1C,nt,nt,-1.5,nt,nt,nt
CCCSc1nc2c([nH]1)c(=O)n(C)c(=S)n2C,12.5,nt,10.4*,nt,nt,nt
O=C1c2ccccc2C(Nc2ccc(S(=O)(=O)N3CCOCC3)cc2)N1c1ccccn1 (configuration not stated),1.9,0.4,-0.2,-5.0,1.9,1.3
CCC(=O)N1[C@@H](CO)[C@@H]2c3ccccc3N(S(=O)(=O)c3ccccc3)C[C@@H]21,nt,nt,0.6,nt,nt,nt
COc1cc(/C=N/NC(=O)c2nnn(-c3nonc3N)c2C(C)C)ccc1O,7.1,-1.8,13.1*,-0.9,-5.3,-3.5
O=C(NCCO)c1cc2ccccc2cc1O,0.9,1.6,nt,-1.7,-3.7,-17.6
Cc1cc(Nc2cccc(F)c2)n2c(n1)nc1ccccc12,57.5*,0.0,1.6,5.0,-0.2,0.0
O=C(NC(=S)Nc1ccc(N2CCOCC2)cc1)c1ccccc1,-10.8,-0.1,23.1*,6.3,7.0,-4.6
O=C1c2ccccc2C(Nc2ccc(S(=O)(=O)N3CCCCCC3)cc2)N1c1ccccn1 (configuration not stated),93.8*,-3.3,0.0,-4.8,-9.2,-0.7
C[C@H](CO)N1C[C@H](C)[C@@H](CN(C)Cc2ccccc2)Oc2ccc(NC(=O)Nc3ccccc3)cc2CC1=O,nt,nt,0.3,nt,nt,nt
COC(=O)c1ccc(NC2=C(Cl)C(=O)OC2OC(=O)c2ccccc2)cc1 (configuration not stated),-3.3,2.7,0.2,76.0,-9.0,30.4*
C[C@H]1CN([C@@H](C)CO)S(=O)(=O)c2ccc(C3=CCCC3)cc2O[C@@H]1CN(C)C(=O)c1cccnc1,nt,nt,0.0,nt,nt,nt
CCNC(=O)C[C@@H]1CC[C@H]2[C@H](COc3ccc(NC(C)=O)cc3C(=O)N2C)O1,nt,nt,10.5*,nt,nt,nt
SMILES,MazEF act,UGM FP inh,TcdB GH inh,Mtb betalactam,Rv3671c inh,RecA splice inh
Cc1ccc(S(=O)(=O)N2CCCC2C(=O)Nc2ccc(O)cc2)cc1 (configuration not stated),6.4,-1.5,10.3*,-7.4,-2.2,-0.3
C[C@@H]1CCCCO[C@@H](CN(C)Cc2ccc(C(=O)O)cc2)[C@@H](C)CN([C@@H](C)CO)C(=O)c2cc(NC(=O)Nc3ccccc3)ccc2O1,nt,nt,-0.4,nt,nt,nt
CCCNC(=O)Nc1ccc2c(c1)OC[C@H](C)N(Cc1ccc(-c3ccccn3)cc1)C[C@H](C)[C@@H](OC)CN(C)C2=O,nt,nt,-0.6,nt,nt,nt
COc1ccc(C(=O)NCC(=O)N2CCN(C(=O)c3ccco3)CC2)cc1[N+](=O)[O-],-0.7,10.9*,1.7,-10.0,-2.4,nt
Oc1oc(-c2ccccc2)nc1C=Nc1ccccc1,5.2,1.0,nt,6.1,2.1,3.4
Cc1nn(C(=O)CNS(=O)(=O)c2ccccc2)c(C)c1Sc1ccc(Cl)cc1,-12.3,2.9,nt,5.0,4.7,32.0*
C[C@H]1CN([C@@H](C)CO)C(=O)c2cccc(NS(=O)(=O)c3cccs3)c2O[C@@H]1CN(C)C(=O)Nc1ccc2c(c1)OCO2,nt,nt,0.5,nt,nt,nt

# Source: PubChem BioAssay
